Source: PubChem BioAssay
Calls of active or inactive are those of the source.

Experiments:
[1] = small molecules captured by biotinylated probe aFSTL3 – biochemical, small-molecule microarray, fluorescence 635/667, stem cell growth factor project, primary screen (AID 1064); conditions: higher = more signal;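 also: measures binding of the biotinylated anti-FSTL3 antibody to printed compounds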
[2] = binders from COS7 lysate, DM2A8 probe, primary screen, torsin A project, cell lysate, small-molecule microarray, fluorescence 635/667 (AID 1065); conditions: higher = more signal, COS7 lysate expressing mutant human TOR1A
[3] = small molecules captured by biotinylated probe aFGF2 – biochemical, small-molecule microarray, fluorescence 635/667, stem cell growth factor project, primary screen (AID 1067); conditions: higher = more signal;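 also: measures binding of biotinylated aFGF2 protein to printed compounds on slides; z-score merges feature fluorescence and signal-to-noise across triplicate slides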
[4] = small molecules captured by biotinylated probe aFGF10 – biochemical, small-molecule microarray, fluorescence 635/667, stem cell growth factor project, primary screen (AID 1071); conditions: higher = more signal;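 also: score merges 667 nm spot intensity and signal to noise from triplicate slides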
[5] = biological target: Neurogenic locus notch homolog protein 2 (Homo sapiens) (UniProt Q04721); experiment: small molecules binding Notch2 protein – biochemical, small-molecule microarray, 635 nm fluorescence, stem cell growth factors, primary screen (AID 1073); conditions: higher = more signal
[6] = biological target: Pro-neuregulin-1, membrane-bound isoform (Homo sapiens) (UniProt Q02297); experiment: small molecules binding neuregulin-1 protein – biochemical, small-molecule microarray, fluorescence 635/667, psychiatric disease protein project, primary screen (AID 1075); conditions: NRG1 binding, 635 nm fluorescence, higher = more signal;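 also: score combines 667 nm spot fluorescence with signal to noise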
Pro-neuregulin-1, membrane-bound isoform (Homo sapiens), sequence (Q02297 whole entry, looked up, the tested form may be a part, canonical isoform): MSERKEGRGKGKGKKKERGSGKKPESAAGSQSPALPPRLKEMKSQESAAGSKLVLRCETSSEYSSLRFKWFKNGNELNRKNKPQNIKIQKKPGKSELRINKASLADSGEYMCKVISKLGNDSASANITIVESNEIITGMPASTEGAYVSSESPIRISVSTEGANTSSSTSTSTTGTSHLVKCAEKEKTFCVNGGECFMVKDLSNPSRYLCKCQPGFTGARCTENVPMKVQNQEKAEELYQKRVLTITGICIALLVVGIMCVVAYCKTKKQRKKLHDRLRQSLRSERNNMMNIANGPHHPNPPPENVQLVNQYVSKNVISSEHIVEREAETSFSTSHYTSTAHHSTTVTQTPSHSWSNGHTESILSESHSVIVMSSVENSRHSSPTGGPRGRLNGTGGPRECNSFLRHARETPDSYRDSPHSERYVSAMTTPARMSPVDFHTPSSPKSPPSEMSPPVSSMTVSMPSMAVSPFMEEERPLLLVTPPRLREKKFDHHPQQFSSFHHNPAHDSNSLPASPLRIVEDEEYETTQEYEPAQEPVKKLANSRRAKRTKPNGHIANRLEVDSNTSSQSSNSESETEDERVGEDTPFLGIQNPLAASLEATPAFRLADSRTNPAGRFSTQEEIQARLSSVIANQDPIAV

[7] = test system: Neuregulin-1 EGF-like domain; experiment: small molecules binding NRG1 EGF domain – biochemical, small-molecule microarray, 635 nm fluorescence, primary screen (AID 1081); conditions: higher = more signal;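 also: binding of the protein to compounds printed on small-molecule microarray slides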
[8] = FRG1 expression reporter modulators in myotubes – cell-based, C2C12 myotubes, firefly/Renilla luciferase, luminescence, FRG1 inhibition for FSHD, primary screen (AID 1084); conditions: FRG1 promoter luciferase, higher = more signal, called active from +8 up or from −8 down
[9] = small molecules captured by biotinylated probe aFST – biochemical, small-molecule microarray, fluorescence 635/667, stem cell growth factor project, primary screen (AID 1086); conditions: higher = more signal;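 also: score merges 667 nm fluorescence with signal-to-noise of each printed compound spot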
[10] = binders of probe aHhip on microarray, primary screen, stem cell growth factor project, biochemical, small-molecule microarray, fluorescence 635/667 (AID 1087); conditions: higher = more signal;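 also: score merges spot fluorescence at 667nm with spot signal to noise ratio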
[11] = test system: PRMT1 (protein arginine N-methyltransferase 1); experiment: small molecules binding arginine methyltransferase PRMT1 – biochemical, small-molecule microarray, 635 nm fluorescence, primary screen (AID 1088); conditions: higher = more signal;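 also: binding of Prmt1 protein to compounds spotted on small-molecule microarray slides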
[12] = growth effects on S. cerevisiae YJM789 – YJM789 clinical isolate, OD600, 24 h, basal, primary screen (AID 1089); conditions: higher = more signal, called active from +8 up or from −8 down;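 also: growth of clinical yeast isolate S. cerevisiae YJM 789 seeded 1000 cells per well; test concentration not given here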
[13] = S. pombe growth modifiers, basal conditions – strain 972, OD600, 24 h, no modulator, primary screen (AID 1090);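 also: basal condition with compound alone and no growth modifier present; test concentration not given here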; conditions: S. pombe 972 growth, higher = more signal, called active from +8 up or from −8 down
[14] = budding yeast growth modifiers under rapamycin – strain BY4716, OD600, 96 h, primary screen (AID 1091); also: test concentration not given here; conditions: S. cerevisiae BY4716 + rapamycin, higher = more signal, called active from +8 up or from −8 down
[15] = biological target: Torsin-1A-interacting protein 2 (Homo sapiens) (UniProt Q8NFQ8); experiment: small molecules binding lysate-expressed LULL1 – cell lysate, human LULL1 lysate, 635/667 nm fluorescence, primary screen (AID 1092); conditions: small-molecule microarray, hLULL1 lysate binding, 635 nm fluorescence; higher = more signal;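 also: probe is lysate of COS7 cells overexpressing human LULL1; score merges per-feature 667 nm fluorescence with signal-to-noise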
Torsin-1A-interacting protein 2 (Homo sapiens), sequence (Q8NFQ8 whole entry, looked up): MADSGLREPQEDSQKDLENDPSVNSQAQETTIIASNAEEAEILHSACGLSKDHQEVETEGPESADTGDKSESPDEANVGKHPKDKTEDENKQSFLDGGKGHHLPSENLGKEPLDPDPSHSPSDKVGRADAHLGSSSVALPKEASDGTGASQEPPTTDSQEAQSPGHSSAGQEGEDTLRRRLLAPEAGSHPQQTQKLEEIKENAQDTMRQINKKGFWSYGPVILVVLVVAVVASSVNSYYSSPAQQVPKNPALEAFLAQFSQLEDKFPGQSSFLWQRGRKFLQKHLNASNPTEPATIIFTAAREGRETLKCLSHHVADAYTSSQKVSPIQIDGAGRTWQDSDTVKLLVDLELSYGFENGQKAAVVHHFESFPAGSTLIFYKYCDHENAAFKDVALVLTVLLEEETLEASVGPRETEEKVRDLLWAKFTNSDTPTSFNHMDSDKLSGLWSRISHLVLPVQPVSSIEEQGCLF

[16] = optical density change of DRC41 E. coli – strain DRC41, OD650, 24 h, E. coli filamentation project, primary screen (AID 1093);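 also: MC1000 strain lacking acrAB efflux and sulA so SOS filamentation is blocked; test concentration not given here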; conditions: E. coli DRC41 growth, higher = more signal, called active from +8 up or from −8 down
[17] = probe aLefty2 binding to arrayed compounds – biochemical, biotinylated probe, 635/667 nm fluorescence, primary screen (AID 1094); conditions: small-molecule microarray, higher = more signal;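 also: score merges spot fluorescence near 667 nm with spot signal-to-noise ratio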
[18] = test system: Noggin (protein binding on small-molecule microarray); experiment: small molecules binding Noggin protein – biochemical, 635/667 nm fluorescence, primary screen (AID 1095); conditions: 635 nm fluorescence, higher = more signal;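 also: score merges 667 nm feature fluorescence with signal to noise over triplicate slides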
[19] = biological target: Neurogenic locus notch homolog protein 3 (Homo sapiens) (UniProt Q9UM47); experiment: small molecules binding NOTCH3 protein – biochemical, 635/667 nm fluorescence, primary screen (AID 1096); conditions: small-molecule microarray, 635 nm fluorescence, higher = more signal
Neurogenic locus notch homolog protein 3 (Homo sapiens), sequence (Q9UM47 whole entry, looked up): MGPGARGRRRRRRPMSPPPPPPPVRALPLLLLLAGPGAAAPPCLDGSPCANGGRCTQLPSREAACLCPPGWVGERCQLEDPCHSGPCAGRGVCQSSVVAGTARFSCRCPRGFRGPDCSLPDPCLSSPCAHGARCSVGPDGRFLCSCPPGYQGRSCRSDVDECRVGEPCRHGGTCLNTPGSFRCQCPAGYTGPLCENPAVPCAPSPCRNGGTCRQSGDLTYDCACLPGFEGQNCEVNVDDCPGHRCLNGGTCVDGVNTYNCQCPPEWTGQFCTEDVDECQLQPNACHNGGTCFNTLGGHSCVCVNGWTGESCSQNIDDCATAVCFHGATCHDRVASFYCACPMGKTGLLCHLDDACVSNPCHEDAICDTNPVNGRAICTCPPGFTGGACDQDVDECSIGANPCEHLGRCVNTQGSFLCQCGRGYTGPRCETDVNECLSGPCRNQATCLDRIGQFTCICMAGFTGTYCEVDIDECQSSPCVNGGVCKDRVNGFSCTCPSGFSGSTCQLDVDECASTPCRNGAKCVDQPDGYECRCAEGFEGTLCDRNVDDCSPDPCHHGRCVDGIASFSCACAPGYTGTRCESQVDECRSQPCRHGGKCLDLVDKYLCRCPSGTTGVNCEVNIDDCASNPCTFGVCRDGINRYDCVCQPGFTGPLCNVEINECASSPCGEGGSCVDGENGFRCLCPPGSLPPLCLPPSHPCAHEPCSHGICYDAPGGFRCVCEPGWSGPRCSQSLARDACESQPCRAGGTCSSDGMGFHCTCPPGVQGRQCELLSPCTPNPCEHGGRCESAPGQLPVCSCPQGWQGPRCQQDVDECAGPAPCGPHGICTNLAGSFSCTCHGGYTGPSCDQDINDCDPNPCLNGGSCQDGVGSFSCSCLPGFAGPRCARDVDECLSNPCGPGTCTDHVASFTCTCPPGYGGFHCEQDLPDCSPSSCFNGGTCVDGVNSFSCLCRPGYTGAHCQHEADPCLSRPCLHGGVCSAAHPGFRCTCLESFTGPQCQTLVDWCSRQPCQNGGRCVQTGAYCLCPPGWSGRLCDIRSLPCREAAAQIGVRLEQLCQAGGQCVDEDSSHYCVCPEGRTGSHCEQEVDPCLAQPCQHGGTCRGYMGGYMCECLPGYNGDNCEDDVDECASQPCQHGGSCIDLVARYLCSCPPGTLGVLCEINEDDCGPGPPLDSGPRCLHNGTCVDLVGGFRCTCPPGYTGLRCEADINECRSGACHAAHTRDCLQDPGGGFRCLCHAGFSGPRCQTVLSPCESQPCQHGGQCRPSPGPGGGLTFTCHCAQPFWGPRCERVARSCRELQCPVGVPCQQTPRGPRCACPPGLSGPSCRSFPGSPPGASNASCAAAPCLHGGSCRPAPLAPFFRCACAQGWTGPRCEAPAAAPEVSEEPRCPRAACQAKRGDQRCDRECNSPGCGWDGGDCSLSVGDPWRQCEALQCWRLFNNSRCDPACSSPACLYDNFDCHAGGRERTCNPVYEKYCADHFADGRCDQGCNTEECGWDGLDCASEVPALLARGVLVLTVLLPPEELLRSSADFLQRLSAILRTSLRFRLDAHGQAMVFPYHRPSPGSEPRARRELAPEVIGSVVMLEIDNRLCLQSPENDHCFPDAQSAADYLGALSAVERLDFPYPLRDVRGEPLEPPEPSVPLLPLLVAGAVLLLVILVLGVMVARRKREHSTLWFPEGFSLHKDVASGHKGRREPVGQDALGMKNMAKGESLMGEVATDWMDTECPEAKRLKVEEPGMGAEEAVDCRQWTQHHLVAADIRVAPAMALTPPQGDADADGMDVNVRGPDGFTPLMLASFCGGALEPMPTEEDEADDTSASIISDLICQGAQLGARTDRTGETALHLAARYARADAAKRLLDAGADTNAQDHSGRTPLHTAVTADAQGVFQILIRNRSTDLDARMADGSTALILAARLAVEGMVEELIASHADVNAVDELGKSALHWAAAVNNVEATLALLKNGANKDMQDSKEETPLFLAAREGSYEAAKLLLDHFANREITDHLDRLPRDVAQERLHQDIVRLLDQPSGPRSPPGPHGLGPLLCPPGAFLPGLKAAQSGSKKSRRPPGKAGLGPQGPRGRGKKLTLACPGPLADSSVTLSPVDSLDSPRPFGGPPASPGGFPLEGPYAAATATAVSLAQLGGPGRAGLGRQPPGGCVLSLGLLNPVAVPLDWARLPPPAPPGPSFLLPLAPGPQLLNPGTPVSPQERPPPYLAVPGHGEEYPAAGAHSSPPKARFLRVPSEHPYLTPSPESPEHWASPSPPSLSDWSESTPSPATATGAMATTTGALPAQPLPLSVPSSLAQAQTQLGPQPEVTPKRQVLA

[20] = probe aEGFR binding to arrayed compounds – biochemical, biotinylated probe, 635/667 nm fluorescence, primary screen (AID 1097); conditions: small-molecule microarray, higher = more signal;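 also: probe is a biotinylated anti-EGFR antibody binding compounds printed on slides; score combines fluorescence near 667 nm and signal to noise of each spot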

| Compound | composite z-score [1] | composite z-score [2] | composite z-score [3] | composite z-score [4] | composite z-score [5] | composite z-score [6] | composite z-score [7] | z-score [8] | composite z-score [9] | composite z-score [10] | composite z-score [11] | z-score [12] | z-score [13] | z-score [14] | composite z-score [15] | z-score [16] | composite z-score [17] | composite z-score [18] | composite z-score [19] | composite z-score [20] |
| --- | --- | --- | --- | --- | --- | --- | --- | --- | --- | --- | --- | --- | --- | --- | --- | --- | --- | --- | --- | --- |
| O=C1[C@H]2C=C(Br)[C@H](C[C@@H]2OCCCCO)[C@@]12CO2 | -0.441 | -0.199 | -0.116 | 0.0593 | 0.0769 | -0.434 | -0.0036 | -0.636 (inactive) | -0.241 | -0.0237 | -0.162 | 0.176 (inactive) | -0.248 (inactive) | 0.93 (inactive) | -0.99 | -1.03 (inactive) | -0.0778 | -0.0486 | 0.221 | -0.0409 |
| O=C1O[C@@H](c2ccccc2)[C@@H](c2ccccc2)N2[C@@H](c3ccc(OCCO)cc3)[C@]3(C(=O)Nc4ccccc43)[C@@H](C(=O)NC[C@H](O)c3ccccc3)[C@H]12 | -0.0164 | 0.0007 | -0.019 | -0.0455 | 1.27 | 1.24 | 1.26 | -2.2 (inactive) | 0.322 | -0.145 | 1.35 | 1.63 (inactive) | 1.59 (inactive) | 4.14 (inactive) | 2.44 | -0.46 (inactive) | 0.161 | 0.457 | 0.488 | 0.174 |
| CCOc1cc(C(O)C2C=CC3C(=O)N(c4ccccc4)C(=O)C3N2Nc2ccccc2)ccc1O (stereo not given) | 0.259 | 0.107 | 0.252 | 1.03 | 0.66 | 1.8 | 1.2 | 0.893 (inactive) | 0.771 | -0.189 | 0.408 | 0.881 (inactive) | -0.692 (inactive) | 1.2 (inactive) | 3.52 | 0.374 (inactive) | -0.0371 | -0.419 | 0.498 | 0.0192 |
| OC([C@@H]1CC(c2ccccc2)=NO1)[C@H]1CC(c2ccccc2)=NO1 (stereo not given in full) | 0.0787 | -0.141 | -0.0634 | 0.287 | 0.178 | -0.0896 | 0.563 | 0.364 (inactive) | 0.227 | 0.0024 | -0.629 | 0.784 (inactive) | -0.786 (inactive) | 1.55 (inactive) | 0.299 | 2.52 (inactive) | -0.0748 | 0.281 | -0.158 | 0.0655 |
| CC(C)(C)C(=O)N[C@@H](c1ccc(Cl)cc1)[C@]1(C)C[C@H]1C1CCCCC1 | 1.05 | 0.845 | 0.282 | 0.57 | 1.51 | 2.09 | 1.19 | -1.52 (inactive) | 1.47 | 0.0053 | 1.05 | 0.553 (inactive) | 0.613 (inactive) | -0.104 (inactive) | 3.61 | -0.21 (inactive) | 0.43 | -0.486 | 1.05 | 0.106 |
| O=C(c1ccccc1)N1Cc2ccccc2[C@@H]2OC(c3ccc(OCCCO)cc3)=N[C@]2(Cc2ccccc2)C1=O | -0.0231 | 0.483 | 0.0462 | 0.158 | 0.649 | 1.32 | 1.24 | -1.05 (inactive) | -0.171 | -0.208 | 1.2 | -0.756 (inactive) | 0.833 (inactive) | 4.11 (inactive) | 3.13 | -0.0783 (inactive) | 0.0337 | 1.05 | 1.1 | -0.0187 |
| COCC(=C=CC[C@@H](O)c1ccccc1OCCO)C[C@@H](O)c1cc(Cl)cc(Cl)c1O | -0.685 | 0.528 | -0.0276 | 1.14 | 1.09 | 0.935 | 1 | -0.914 (inactive) | 0.624 | 0.164 | 1.53 | 0.157 (inactive) | -0.563 (inactive) | 0.0403 (inactive) | 2.13 | 0.0142 (inactive) | -0.053 | 1.42 | 1.07 | -0.0353 |
| C=CC[C@]1(C(=O)NCCCOC)N=C(c2ccc(OCCCO)cc2)O[C@H]1c1ccccc1N=[N+]=[N-] | 0.149 | -0.0693 | 0.119 | 0.751 | 1.39 | 0.94 | 0.989 | 0.665 (inactive) | 1.18 | -0.192 | 1.55 | -0.707 (inactive) | -0.688 (inactive) | 1.47 (inactive) | 3.48 | 0.421 (inactive) | 0.0482 | 0.444 | 0.935 | -0.265 |
| CCN(CC)c1ccc(N2CC=CC34O[C@@H]5/C=C\CCCOC(=O)C5[C@H]3C(=O)N(CCO)[C@@H]4C2=O)cc1 (stereo not given in full) | 0.244 | -0.542 | -0.0785 | -0.715 | -1.24 | 1.84 | 0.632 | 0.599 (inactive) | -0.584 | -0.0061 | 0.0226 | 0.0765 (inactive) | -1.11 (inactive) | 0.0541 (inactive) | 1.3 | 0.557 (inactive) | -0.253 | -0.715 | -0.162 | -0.286 |
